The values below come from PMC5540273 (PLoS ONE, 2017).

The structures appear in SMILES notation.
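Also: kd values determined as follow-up on hits from a single-replicate KINOMEscan panel screen.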

In this assay the test system is ROCK1.
The term Kd denotes a measure of binding affinity in units of concentration. For `CSc1nn2c(=O)cc(N3CCOCC3)nc2n1Cc1cccc(C(F)(F)F)c1C` [GSK2363608], the dissociation constant Kd was 46 nM. This lies in the double-digit nanomolar range.

Take `O=S(=O)(c1ccc(-c2ccnc3[nH]ccc23)cc1)N1CCCC1` [GSK846226]: the Kd was 330 nM.

With `CC1=C(C(=O)Nc2cc3cn[nH]c3cc2F)C(c2ccc(C(F)(F)F)cc2)CC(=O)N1` (stereo not drawn) [GSK429286], binding was characterised by a dissociation constant (Kd) of 2.7 nM.
